Screens as filed in PubChem.
EP2 antag = human EP2 receptor antagonists, primary screen, TR-FRET cAMP, C6 glioma cells. Prostaglandin E2 receptor EP2 subtype (Homo sapiens), P43116. C6 glioma cells expressing human EP2; cells stimulated with saturating PGE2. inhibition, % at 25 µM. 0.52% of 260,000 active;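 active = percent inhibition above 40 after rounding to a whole number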;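 note: rat C6 glioma host cells with rolipram phosphodiesterase inhibitor present; the protocol text gives 20 µM as final concentration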
S1P4 antag = S1P4 receptor antagonists, primary screen, cell-based; inhibition, % at 4.98 µM; 0.26% of 220,000 active; S1P4-expressing cells, antagonist mode, reporter read-out; in the data active = inhibition above about 29%;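 note: 0% = wells stimulated with agonist and 100% = vehicle wells without agonist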
S1P4 ag = S1P4 receptor agonists, primary screen, cell-based. activation, % at 4.98 µM. S1P4-expressing cell line, agonist reporter assay. Sphingosine 1-phosphate receptor 4 (Homo sapiens), O95977. 0.35% of 220,000 active; in the data active = activation above about 11%;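 note: 0% = DMSO vehicle and 100% = reference agonist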
EP2 mod = EP2 receptor modulators, cAMP readout, primary screen, cell-based, HTRF cAMP, PGE2 stimulation. Prostaglandin E2 receptor EP2 subtype (Homo sapiens), P43116. EP2-expressing cells, cAMP HTRF FRET, PGE2 co-stimulation. induction, % at 25 µM. 0.83% of 260,000 active;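 active = compounds whose cAMP rise, as percent of the full-agonist control response, exceeds 60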;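 note: rat C6 glioma line stably carrying human EP2 under a CMV promoter; the protocol text gives 20 µM as final concentration; 100% = response of wells given 1 µM PGE2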
S1P3 antag = S1P3 receptor antagonists, primary screen, cell-based. Sphingosine 1-phosphate receptor 3 (Homo sapiens), Q99500. CHO S1P3 NFAT-BLA reporter, FRET fluorescence, antagonist mode. inhibition, % at 4.98 µM. 0.27% of 170,000 active. AID 485, 2006;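 active = inhibition above the plate cutoff, the mean inhibition of test wells on that plate plus 3 SD, cut at about 28% in these data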;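 note: cells challenged with S1P at its EC80 of 0.8 µM; blue over green emission ratio from cleaved BLA substrate after 4 h stimulation; 0% = S1P-stimulated wells and 100% = unstimulated DMSO-only wells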
Target sequence (Q99500 whole entry, looked up): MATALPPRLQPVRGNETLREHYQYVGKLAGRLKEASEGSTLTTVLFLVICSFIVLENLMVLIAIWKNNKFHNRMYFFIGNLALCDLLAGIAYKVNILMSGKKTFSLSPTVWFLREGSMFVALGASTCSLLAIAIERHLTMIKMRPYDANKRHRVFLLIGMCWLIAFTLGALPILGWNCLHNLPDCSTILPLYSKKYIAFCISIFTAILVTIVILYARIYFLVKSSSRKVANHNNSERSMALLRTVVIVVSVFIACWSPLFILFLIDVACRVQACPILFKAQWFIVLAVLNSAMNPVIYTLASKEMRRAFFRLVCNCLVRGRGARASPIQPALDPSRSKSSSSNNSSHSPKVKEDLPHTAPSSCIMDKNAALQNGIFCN
S1P4 antag cf = S1P4 receptor antagonists, human, confirmation, cell-based; S1P4-expressing cell line, antagonist mode, reporter read-out; shares compounds with S1P4 antag; inhibition, % at 4.98 µM; 71% of 520 active; in the data active = inhibition above about 30%
S1P1 antagonist = S1P1 receptor antagonists, human, counter-screen for S1P4 antagonist project, cell-based; shares compounds with S1P4 antag; cell-based S1P1 antagonist counterscreen, inhibition; inhibition, % at 4.98 µM; 37% of 520 active; AID 1564, 2009; in the data active = inhibition above about 40%;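 note: receptor stimulated with S1P near its EC80; 0% = agonist stimulated wells and 100% = vehicle only wells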
Starred values were filed as active, the others as inactive; nt = not tested or not shown. Hits are enriched below; roughly 1.9% of the tested compounds scored in any of these assays.

SMILES	EP2 antag	S1P4 antag	S1P4 ag	EP2 mod	S1P3 antag	S1P4 antag cf	S1P1 antagonist
CCOc1ccc(-c2nc(-c3ccccc3)no2)cc1OCC	12	78*	1	38	-13	-3	-42
COCCCNC(=O)c1c(NC(=O)c2ccc(C)cc2)sc2c1CCCC2	12	nt	nt	33	nt	nt	nt
CCCCNC(=O)CN1C(=O)c2cccc(N)c2C1=O	8	39*	-1	21	11	26	9
CCOC(=O)N1CCN(c2ncnc3c2[nH]c2ccc(OC)cc23)CC1	2	3	1	-28	nt	nt	nt
CC(=O)C1=C(O)C(=O)N(CCCNCCO)C1c1ccc(F)cc1 (centres undefined)	10	nt	nt	-36	nt	nt	nt
CCN1CCc2c(sc(NC(=S)NC(=O)c3ccco3)c2C(N)=O)C1	4	6	1	-1	-19	nt	nt
CCOc1ccccc1OCC(=O)Nc1nc2ccccc2[nH]1	4	-6	-3	-76	-5	nt	nt
COc1ccc(NC(=O)/C(Cl)=C(/Cl)S(=O)Cc2ccccc2)cn1 (centres undefined)	10	91*	-3	-28	nt	123*	68*
CCn1c(Cl)c(C=O)s/c1=N\S(=O)(=O)c1ccccc1	23	88*	-3	-24	18	120*	119*
COCCNC(=O)c1ccc(Cl)c(S(=O)(=O)N2CCOCC2)c1	6	nt	nt	12	nt	nt	nt
O=C(NC1CCCC1)C(c1ccncc1)N(Cc1ccco1)C(=O)c1ccc(-c2ccccc2)[nH]1 (centres undefined)	9	47*	-1	19	-5	22	2
O=C(/C=C/c1ccccc1)NC1CCCc2ccccc21 (centres undefined)	10	54*	-1	-110	-1	54*	-21
Cc1cc(-c2cncnc2C2CCCN(CC(=O)N3CCCCC3)C2)on1 (centres undefined)	nt	nt	nt	-8	nt	nt	nt
S=c1c2ccccc2sn1-c1ccccc1	18	nt	nt	-2	nt	nt	nt
CC(C)(C)C(=O)Oc1ccc2cc(-c3ccc4ccccc4n3)c(=O)oc2c1	4	2	1	7	-3	nt	nt
O=C(c1cnn2c(C(F)F)cc(-c3ccccc3)nc12)N1CCN2CCCC2C1 (centres undefined)	13	35*	0	-37	-20	0	3
CCN(CC)CCNC(=O)c1ccc2c(c1NCCO)C(=O)c1ccccc1C2=O	56*	81*	0	-59	9	-11	-1
Cc1cc(C)c(NC(=O)C2CCCN(c3ncccn3)C2)c(C)c1 (centres undefined)	9	nt	nt	-2	nt	nt	nt
CCCOc1ccc(/C=C2\SC(=S)N(CC3CCCO3)C2=O)cc1 (centres undefined)	4	-2	0	17	-8	nt	nt
CCn1c(CNc2ccc(C)cc2)nnc1SCC(=O)NCc1ccccc1	7	-3	-2	13	-15	nt	nt
CCCSc1nc(C)nc2c1c(=O)n(C)c(=O)n2C	10	-4	0	25	nt	nt	nt
CC(C(=O)Nc1cccnc1)c1ccc([N+](=O)[O-])cc1 (centres undefined)	6	-22	3	-3	-11	nt	nt
CC(C)(C)c1ccc(O)c(CN(Cc2c(O)ccc3ccccc23)C2CCCCC2)c1	39	nt	nt	35	nt	nt	nt
COc1ccc(C(=O)N2c3ccccc3-c3c(ssc3=S)C2(C)C)cc1OC	13	nt	nt	36	nt	nt	nt
Cc1n[nH]c(C)c1N1C(=O)c2cccc3c(Br)ccc(c23)C1=O	28	70*	1	-8	nt	79*	93*
SMILES	EP2 antag	S1P4 antag	S1P4 ag	EP2 mod	S1P3 antag	S1P4 antag cf	S1P1 antagonist
CS(=O)(=O)c1nc(-c2ccc(F)cc2)cc(C(F)(F)F)n1	31	70*	-3	-4	-10	117*	21
Cc1c(C=O)c(C=O)c(C)n1Cc1ccccc1	16	35*	-1	11	nt	42*	19
Cc1nc(N2CCN(C)CC2)c2sc(=S)n(-c3ccccc3)c2n1	6	-16	1	13	-2	nt	nt
O=[N+]([O-])c1ccccc1C1Nc2cccc3cccc(c23)N1	7	59*	-2	-27	nt	0	-41
O=C(Cn1c(SCC(=O)N2CCCCCC2)nc2ccccc21)NC1CCCCC1	1	nt	nt	-35	nt	nt	nt
CCN1CCN(C(=O)C2CC(=O)N(c3ccc(C)cc3)C2)CC1 (centres undefined)	5	nt	nt	-24	nt	nt	nt
C#CCOc1ccc(C2C3=C(COC3=O)Nc3cc4c(cc32)OCO4)cc1OC (centres undefined)	7	38*	0	-32	13	39*	80*
CCOc1cc(S(=O)(=O)n2c([N+](=O)[O-])cnc2C)ccc1Br	10	nt	nt	-22	nt	nt	nt
COc1cccc(-c2ccc(=O)n(CC(=O)Nc3ccccc3Br)n2)c1	7	nt	nt	-59	nt	nt	nt
COc1ccc(-c2cc(C(F)(F)F)nc(SCC(=O)Nc3cc(C)ccc3C)n2)cc1OC	12	nt	nt	-1	nt	nt	nt
O=C(c1ccccc1)c1ccccc1N1C(=O)C=CC1=O	45*	38*	-1	-49	-9	104*	9
CCOc1ccc(NC(=O)Nc2cc(OCC(F)(F)F)cc(OCC(F)(F)F)c2)cc1	7	90*	-2	3	9	113*	-26
CCOC(=O)CCS(=O)(=O)c1nc(-c2ccccc2)cc(C(F)(F)F)n1	31	84*	-2	-24	-8	114*	52*
COC(CNC(=O)c1ccc2c3c(onc13)-c1ccccc1C2=O)OC	37	37*	6	-51	-3	114*	22
S=c1sc2c(Cl)ncnc2n1-c1ccccc1	13	32*	-1	-14	-9	121*	86*
O=C(NCc1cccnc1)/C(=C/c1ccc(-c2cccc(Cl)c2)o1)S(=O)(=O)c1ccccc1	16	65*	0	-2	nt	105*	72*
O=C1/C(=C/c2ccncc2)CCc2ccccc21	2	14	-1	-16	16	nt	nt
O=c1[nH]c(N2CCOCC2)nc2c1CN(Cc1nnnn1C1CCCCC1)CC2	6	nt	nt	6	nt	nt	nt
CC(NC(=O)c1cccc(Cn2cc([N+](=O)[O-])cn2)c1)c1ccc(C(C)(C)C)cc1 (centres undefined)	7	76*	0	-8	nt	3	-2
CCC(=O)N(CC1CCCO1)c1nc(-c2ccc(C)cc2)cs1 (centres undefined)	18	nt	nt	52	nt	nt	nt
COc1ccc(CS(=O)(=O)/C(Cl)=C(/Cl)C(=O)Nc2ccc(OC)nc2)cc1	11	80*	1	-26	nt	119*	85*
Cc1ccc(-c2ccc(NC(=O)/C=C/C(=O)O)cc2)o1	5	nt	nt	-21	nt	nt	nt
O=C1/C(=C/c2ccc(O)cc2)SC(=S)N1CC1CCCO1 (centres undefined)	13	30*	2	-10	-13	5	6
